This is a sample that favours compounds with a hit; in the whole collection about 8.9% have one here.
KB-3-1 tox: kills parental KB-3-1 adenocarcinoma cells | KB-3-1 viability, CellTiter-Glo ATP luminescence, 72 h | Potency, µM (top dose mostly 46.1 µM), actives largely listed as cytotoxic | 1.4% of 400,000 active; further: nearly all actives have a fitted effect of over 60% in size
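Multi-concentration cytotoxicity screen in KB-3-1 cells grown in DMEM lacking phenol red with 10% FBS. After 72 h at 37 °C with compound, ATP-dependent luminescence was recorded.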
DRD3 agonist: activates the human D3 dopamine receptor; max activation, %; AID 652048; P35462; D3R DiscoveRx beta-arrestin cells, luminescence, 90 min; 0.58% of 410,000 active; in the data active means max activation above about 30%
Target sequence (P35462 whole entry, looked up): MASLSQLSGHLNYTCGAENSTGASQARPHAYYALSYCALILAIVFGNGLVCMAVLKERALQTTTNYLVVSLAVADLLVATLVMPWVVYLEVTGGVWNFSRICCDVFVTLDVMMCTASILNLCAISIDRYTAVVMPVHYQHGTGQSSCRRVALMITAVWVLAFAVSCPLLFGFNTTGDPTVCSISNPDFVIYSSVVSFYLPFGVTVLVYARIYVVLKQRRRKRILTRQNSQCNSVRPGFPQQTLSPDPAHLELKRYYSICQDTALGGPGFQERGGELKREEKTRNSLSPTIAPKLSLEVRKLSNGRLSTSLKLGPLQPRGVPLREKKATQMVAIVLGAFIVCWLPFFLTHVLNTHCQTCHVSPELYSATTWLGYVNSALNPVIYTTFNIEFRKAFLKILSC
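Cells at 1500/well, incubated overnight, then treated with pinned compounds (dopamine as control) for 90 min at 37 degrees C. DiscoveRx reagent added for 30 - 60 minutes at room temperature; luminescence read.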
MCF10A rereplic: inducers of DNA re-replication in MCF 10A breast cells; MCF 10A DNA re-replication, Hoechst nuclear intensity, 48 h; Potency, µM (titrated, usually from 46.1 µM), actives largely listed as activators; 2.9% of 350,000 active; further: nearly all actives have a fitted effect of over 50% in size
DRD3 antagonist: D3 dopamine receptor (human) antagonism; P35462; D3R cells, DiscoveRx beta-arrestin luminescence, antagonist mode; hits give low values; max response, negative = inhibition, %; 2.5% of 360,000 active; AID 652054; in the data active means max response below about -50%; inconclusive means no clear call, values can overlap the other calls
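Cells expressing the human receptor were seeded at 1500 cells/well, incubated overnight at 37 degrees C in 5% CO2, then exposed to library compounds with dopamine controls for 90 minutes at 37 degrees C before luminescent detection.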
SW480 rereplic: induces DNA re-replication in SW480 colon adenocarcinoma cells. SW480 DNA re-replication, Hoechst DNA content imaging, 48 h. Potency, µM (series often up to 46.1 µM), most hits filed as activators. 1.8% of 340,000 active. AID 624297; further: nearly all actives have a fitted effect of over 55% in size
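Readout is total intensity of Hoechst-stained nuclei, excited at 405 nm and collected at 500-530 nm. Compound treatment lasted 48 hr at 37 C in 5% CO2 before staining.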
KB-V1 MDR tox: KB-V1 MDR subline cytotoxicity. Potency, µM (series often up to 46.1 µM), most hits filed as cytotoxic. 3.4% of 400,000 active. AID 1347076. KB-V1 MDR cells viability, CellTiter-Glo, 72 h; further: nearly all actives have a fitted effect of over 60% in size
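Cytotoxicity via CellTiter-Glo luminescence after 72 h compound exposure at 37 degrees C. Cells: drug-selected KB-V1 line, DMEM phenol-red free plus 10% FBS. Compounds tested at multiple concentrations; normalized data fitted to concentration-effect curves.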
A number is an active result; n = inactive; u = inconclusive; x = no result shown; ! = repeats disagree; [ ] = another dose, or the depositor's remark. Unless noted, the call rests on the fitted dose curve; in most records, active means well fitted curve in the direction sought with a large enough effect; inconclusive means small, poorly fitted or top-dose-only effect, or another doubt; inactive means no such curve, though single readings can be large; an effect the other way counts as inactive or inconclusive.

SMILES	KB-3-1 tox	DRD3 agonist	MCF10A rereplic	DRD3 antagonist	SW480 rereplic	KB-V1 MDR tox
Cc1ccc(CNCc2ccc3c(c2)n(C)c(=O)n3C)cc1	n	n	x	x	x	n
Cc1cc(C)c(NC(=O)CNC(=O)CN(C)Cc2ccc(Br)s2)c(C)c1	n	n	n	n	n	16.4µM
Cc1cc(C)nc(SC2=CS(=O)(=O)c3ccccc32)n1	18.4µM	n	16.4µM	n	20.6µM	u
COc1ccc(OCC(=O)Nc2nnc3n2CCS3)cc1	n	n	x	x	x	u
O=C(COc1ccc([N+](=O)[O-])cc1)Nc1ccc2c(c1)nc1n2CCOC1	u	n	23µM	n	u	n
Cc1ccccc1NC1=C/C(=N\S(=O)(=O)c2ccc(C(=O)O)cc2)c2ccccc2C1=O	u	n	2.06µM	-97.1	u	u
Cc1ccc2c(=O)cc(C(=O)Nc3nc4ccc(Cl)cc4s3)oc2c1C	u	n	x	x	x	n
CCOC(=O)c1c(C)sc2c1N(C(=O)CCl)c1cc(Cl)ccc1S2	u	n	u	-59.9	u	u
CCOC(=O)N1CCC(NC(=O)c2cc3sccc3n2CC)CC1	n	n	u	n	n	23.1µM
Cn1c(-c2c(N)n(CCCc3ccccc3)c3nc4ccccc4nc23)nc2ccccc21	u	n	u	n	16µM	9.2µM
CCOC(=O)c1c(NC(=O)C(=O)N/N=C/c2ccc(O)c(OC)c2)sc2c1CCCCC2	n	n	u	n	n	u
Clc1cccc(/C=N/Nc2nc(Cl)nc3ccccc23)c1	u	n	n	-60.3	u	n
O=S(=O)(c1ccc(N2CCN(Cc3ccccc3)CC2)nc1)N1CCCC1	u	n	n	n	n	u
CSc1ncccc1C(=O)NC1CCN(Cc2ccccc2)CC1	n	n	n	-60	n	n
CCCCN(CC)CCCn1cnc2c([nH]c3ccc(Cl)cc32)c1=O	n	n	x	x	x	n
O=c1c2cc(Cl)ccc2[nH]c(=S)n1Cc1ccco1	n	n	n	n	u	n
CCOc1ccccc1NC(=O)c1cc2cc(C)ccc2n1C	u	n	x	x	x	8.2µM
CCc1ccc2[nH]c(=O)c(CN(Cc3ccccc3)Cc3nnnn3Cc3ccccc3)cc2c1	n	x	x	x	x	n
CC(=O)C1=C(C)NC(SCC(=O)Nc2nccs2)=C(C#N)C1c1ccccc1Cl (configuration not stated)	n	n	1.84µM	n	6.51µM	n
COc1ccc(CCN=C(N)C(C)c2ccccc2)cc1OC (configuration not stated)	n	n	n	n	n	n
CCCCC[C@@H](C)N1C[C@@H](COCc2ccccc2)Oc2cc(N3CC[C@@H](O)C3)ccc2S1(=O)=O	u	n	x	n	x	n
Cn1c(CNc2nc3ccccc3n2C)nc2ccccc21	n	n	n	-70	n	n
O=S(=O)(Nc1cccc(C(F)(F)F)c1)c1ccc(NS(=O)(=O)c2ccc3c(c2)OCCO3)cc1	n	n	x	x	x	n
CCCSC1=N/C(=C/c2ccsc2)C(=O)N1c1ccccc1	n	n	n	n	n	n
COc1ccc(Cn2c(O)c(/C=N/NC(=O)c3cccnc3)c3ccccc3c2=O)cc1	n	n	u	n	u	n
SMILES	KB-3-1 tox	DRD3 agonist	MCF10A rereplic	DRD3 antagonist	SW480 rereplic	KB-V1 MDR tox
Oc1ccc(C[C@H]2CN([C@@H](Cc3ccccc3)CN3CCCC3CN3C(=S)NC[C@@H]3Cc3ccccc3)C(=S)N2CCc2ccccc2)cc1 (some centres not stated)	n	n	x	n	x	u
O=C(/C=C/c1ccco1)Oc1cc(Br)cc(/C=N/NC(=O)c2ccccc2O)c1	u	n	u	n	0.731µM	u
COc1ccc(CNC(=O)NC2CCCCC2)cc1	n	n	3.7µM	n	18µM	n
CCSc1nnc(NC(=O)c2cnccn2)s1	n	n	n	-136	n	n
CCc1nn(CC(=O)NCCOC)c(=O)c2cc3cc(F)ccc3n12	n	n	x	x	x	n
O=C(NC1CCN(Cc2ccccc2)CC1)c1cncc(Br)c1	n	n	n	-86	n	n
COc1ccc(S(=O)(=O)N2Cc3ccccc3CC2C(=O)Nc2cc(Cl)ccc2Cl)cc1 (configuration not stated)	n	n	x	x	x	n
CC1CCN(c2ccccc2NC(=O)c2ccc([N+](=O)[O-])o2)CC1	n	n	n	n	n	n

Bioassay records (PubChem)
